# Results reported in paper PMC4336329 (PLoS ONE, 2015).
# Screen size: about 310,000 compounds; about 14,000 (4.5%) showed an effect of 50% or more. The effect is printed as a negative number. This is one part of a sample in which strong results are shown more often than they occur.
# Molecular target: human ether-à-go-go-related gene (hERG) potassium channel (human, UniProt Q12809)
# Experiment: primary screen, population patch clamp on CHO cells stably expressing hERG; higher = less effect of the substance
# 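Also: peak tail current of the secondary pulse compared with the same well before compound.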
# Sequence of human ether-à-go-go-related gene (hERG) potassium channel (Q12809 whole entry, looked up): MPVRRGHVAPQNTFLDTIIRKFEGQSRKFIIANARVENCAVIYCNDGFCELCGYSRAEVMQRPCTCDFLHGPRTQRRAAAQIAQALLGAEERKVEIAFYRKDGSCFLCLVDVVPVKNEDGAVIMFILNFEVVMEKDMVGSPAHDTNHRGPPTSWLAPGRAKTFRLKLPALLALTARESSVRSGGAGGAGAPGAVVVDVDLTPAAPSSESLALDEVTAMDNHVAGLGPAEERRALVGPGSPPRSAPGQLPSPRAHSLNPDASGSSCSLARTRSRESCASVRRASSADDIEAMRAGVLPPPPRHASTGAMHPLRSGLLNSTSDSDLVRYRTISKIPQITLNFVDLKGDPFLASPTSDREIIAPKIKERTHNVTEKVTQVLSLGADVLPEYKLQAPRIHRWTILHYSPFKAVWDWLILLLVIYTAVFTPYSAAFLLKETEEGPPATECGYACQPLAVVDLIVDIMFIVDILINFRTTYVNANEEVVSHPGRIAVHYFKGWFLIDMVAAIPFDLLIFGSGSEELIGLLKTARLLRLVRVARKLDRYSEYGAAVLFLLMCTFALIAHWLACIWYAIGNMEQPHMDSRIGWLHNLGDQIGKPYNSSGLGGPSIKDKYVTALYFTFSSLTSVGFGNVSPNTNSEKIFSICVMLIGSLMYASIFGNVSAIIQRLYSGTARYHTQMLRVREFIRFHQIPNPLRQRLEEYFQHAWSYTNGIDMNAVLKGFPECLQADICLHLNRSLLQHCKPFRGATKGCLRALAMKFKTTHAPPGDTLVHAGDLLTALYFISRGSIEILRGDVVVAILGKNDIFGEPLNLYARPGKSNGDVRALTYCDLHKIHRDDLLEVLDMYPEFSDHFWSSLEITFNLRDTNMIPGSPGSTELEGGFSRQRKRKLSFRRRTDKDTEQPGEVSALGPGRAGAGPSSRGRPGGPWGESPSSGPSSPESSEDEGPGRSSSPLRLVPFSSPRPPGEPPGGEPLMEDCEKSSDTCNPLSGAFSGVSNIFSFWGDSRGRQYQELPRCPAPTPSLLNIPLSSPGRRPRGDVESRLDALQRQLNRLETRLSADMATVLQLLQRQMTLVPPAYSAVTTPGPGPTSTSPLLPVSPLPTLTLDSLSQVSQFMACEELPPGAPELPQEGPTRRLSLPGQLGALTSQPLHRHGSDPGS
row,SMILES,"hERG current change (%, negative = inhibition) at 10uM"
1,COc1cccc(NC(=O)CCN2CCN(c3ccccc3F)CC2)c1,-12%
2,COc1cccc(CNCCc2ccccc2)c1OC.Cl,5.21%
3,CCc1cccc2c1Sc1ccccc1CC2N1CCNCC1.CS(=O)(=O)O (centres unmarked),-31.1%
4,COc1ccc(CCN2CC(C(=O)NCc3ccccc3)CCC2=O)cc1 (centres unmarked),-8.79%
5,CCCCCc1nc2c(c3c1CCCC3)CCCC2,-71.7%
6,O=CNc1ccccc1,14.6%
7,COc1ccc(C(=O)OCC[N+]2(C)CCOCC2)cc1.[I-],13.6%
8,CCc1ccccc1N1C(=O)/C(=C/c2ccc(N3CCN(C)CC3)o2)C(=O)NC1=S,1.18%
9,COc1ccc(C(=O)N(CCc2ccccc2)Cc2cccs2)c(OC)c1,-15.9%
10,CC(=O)NS(=O)(=O)c1cccnc1Nc1ccc(Cl)c(Cl)c1,16.1%
11,Cl.O=C(CCN1CCCCCC1)Nc1ccccc1F,-4.4%
12,C=CCc1ccccc1OCC(O)CNC(C)C.Cl (centres unmarked),-33.3%
13,Cc1ccc(C(=O)Nc2ccc3cn[nH]c3c2)cc1S(=O)(=O)N1CCOCC1,-8.78%
14,COC(=O)CSc1nc(NC(C)=O)nc(C)c1Br,9.72%
15,CCn1c(SCC(=O)N/N=C/c2ccc(O)c(OC)c2)nc2ccccc21,2.36%
16,CC1(C)Cc2c(sc3c2C(=O)N(c2ccccc2)C2=NCCCN23)CO1,3.7%
17,COc1ccc2oc(C)c(C(=O)c3ccccc3)c2c1,-7.34%
18,CCC(O)(CC)C(=O)N/N=C/c1cc(Br)cc(Br)c1O,-1.02%
19,COc1ccc(Cl)cc1NC(=O)CN(C)CC(=O)Nc1cc(OC)c(OC)c(OC)c1,-8.72%
20,CSc1nc(NCc2ccco2)c2c3c(sc2n1)CN(C)CC3,-75%
21,CC(=O)Nc1ccc(S(=O)(=O)NNC(=O)c2cccc(Cl)c2)cc1,8.3%
22,CCN1CCN(C(=O)c2ccc(CS(=O)Cc3ccc(C)cc3)o2)CC1 (centres unmarked),11%

row,SMILES,"hERG current change (%, negative = inhibition) at 10uM"
1,O=C(COc1ccc(/C=N/NC(=O)c2cc3ccccc3o2)cc1Cl)Nc1ccccc1,6.96%
2,Cc1cc(C(=O)N/N=C/c2sccc2C)no1,17.2%
3,COc1cc(C(=O)NCCCN2CCCC2=O)cc(OC)c1OC,-2.96%
4,CN1C[C@@H]2C(c3ccccc3)C3(c4cccnc4)CC2(C3)[C@H]1c1ccccc1 (some centres unmarked),-46.5%
5,CC(=O)Nc1ccc(S(=O)(=O)N(C)c2ccc(O)cc2)cc1,2.53%
6,COc1cccc(C(=O)NCC(=O)N/N=C/c2cn[nH]c2-c2ccccc2)c1,-4.6%
7,[N-]=[N+]=NC[C@H](c1ccccc1)N1CCN(Cc2ccccc2)CCC1=O,-0.754%
8,O=C(O)C(=O)O.O=C(c1ccccc1)c1ccc(OCCCCN2CCCCC2)cc1,-52.6%
9,Cc1noc(C)c1CCC(=O)N1CCCC(N2CCN(c3ccc(F)cc3)CC2)C1 (centres unmarked),-53.4%
10,CCOc1cc(-c2noc(CCC(=O)Nc3cccnc3)n2)ccc1OC,10.4%
11,Clc1ccc(CSc2nnc(CN3CCOCC3)n2-c2ccccc2)cc1Cl,-74.1%
12,CC(=O)Nc1ccc2c(CSc3nnc(-c4cccnc4)n3-c3ccc(C)cc3C)cc(=O)oc2c1,-17.8%
13,CCn1c(SCC(=O)N2CCOCC2)nc2sc3c(c2c1=O)CCCC3,-5.19%
14,O=C(C1=C[C@H](c2csc3ccccc23)C[C@H](OCc2ccc(CO)cc2)O1)N1CCCCCCC1,-15.1%
15,Cc1cc(C)c2[nH]c(=O)c(CN(Cc3cccs3)C(=S)NCc3ccco3)cc2c1,-15.7%
16,CCCCN(C(=O)CN1CC(C)OC(C)C1)c1c(N)n(CC(C)C)c(=O)[nH]c1=O (centres unmarked),9.06%
17,CCCNC(=O)NC(=O)CSc1ncc(C(F)(F)F)cc1Cl,12.6%
18,Cc1ccc(S(=O)(=O)NCC(c2cccnc2)N2CCOCC2)cc1 (centres unmarked),5.12%
19,CC1(C(=O)NCCCN2CCOCC2)Oc2cccnc2NC1=O (centres unmarked),13.2%
20,O=C(c1cc(COc2ccc(F)cc2Cl)on1)N1CCC(c2ccncc2)CC1,-72.5%
21,COc1ccc(CNC(=O)[C@H](Cc2c[nH]c3ccccc23)NC(=O)[C@@H]2Cc3ccccc3CN2)cc1,-53.9%
22,CCOc1ccc(S(=O)(=O)N(CC)CC)cc1NC(=O)CSCc1c(C)noc1C,-67.2%
